Experimental data: PubChem BioAssay

Assay: probe aNOTCH2 binding on compound microarray – biochemical, small-molecule microarray, 635/667 nm fluorescence, primary screen (AID 1121);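 also: score merges feature fluorescence read at 667 nm with its signal to noise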
Conditions: higher = more signal
In the case of `CC#CC(=O)Oc1ccccc1C=CC(=O)OCC`, the composite z-score is reported as -0.118. `CC(C)CNC(=O)[C@@]1(Cc2ccccc2I)c2ccccc2C(=O)N(C2CCCCC2)[C@H]1c1ccc(CO)cc1` showed a composite z-score of -0.0432. For `O=C(c1ccccc1)N1C(=O)[C@]2(COC(c3ccc(OCCCO)cc3)=N2)Cc2ccccc21`, the composite z-score was -0.0249. Work on `CC(C)(C)OC(=O)CC[C@]1(C(=O)N2CCOCC2)N=C(c2ccc(OCCCO)cc2)O[C@H]1c1ccccc1N=[N+]=[N-]` yielded a composite z-score of 0.119. With `COCCOC(=O)N1C(=O)[C@@]2(c3cc(C#CCC(C(=O)OC)C(=O)OC)ccc31)[C@H](c1ccccc1OCCO)N1[C@H](c3ccccc3)[C@H](c3ccccc3)OC(=O)[C@H]1[C@@H]2C(=O)NC[C@H](O)c1ccccc1` the composite z-score was 0.0568. In the case of `COCCCNC(=O)[C@]1(CCC(=O)OC(C)(C)C)N=C(c2ccc(OCCCO)cc2)O[C@@H]1c1ccccc1CN=[N+]=[N-]`, the composite z-score is reported as -0.0411. `CCOC(=O)C1=C[C@@H](C(C)(C)C)N(S(=O)(=O)c2ccc(C)cc2)[C@H]1c1ccc(F)cc1` gave a composite z-score of -0.0254. In the case of `COc1cc(NN2C(C(O)c3ccco3)C=CC3C(=O)N(c4ccccc4)C(=O)C32)cc(OC)c1OC` (configuration not stated), the composite z-score is reported as -0.139. `CCC(CC)C(O)C1C=CC2C(=O)NC(=O)C2N1Nc1ccc(Cl)cc1Cl` (configuration not stated) showed a composite z-score of 0.0333. In the case of `CCCC[C@H]1OB(O)C[C@H]2C1=C(COC)Cn1c(=O)n(-c3ccccc3)c(=O)n12`, the composite z-score is reported as -0.172. In the case of `C=C(COC)/C(=C/C[C@@H](OC(C)=O)c1ccc(OCCO)cc1)c1cnc2ccccc2c1`, the composite z-score is reported as -0.14. `CN(C)C(=O)[C@@]1(CCS(=O)(=O)c2ccccc2)COC(c2ccc(OCCCO)cc2)=N1` gave a composite z-score of -0.0406.
